High-throughput results as filed in PubChem BioAssay.
This is a sample that favours compounds with a hit; in the whole collection about 4.7% have one here.
PfHsp90 set2 – growth inhibition of yeast expressing Plasmodium Hsp90 | S. cerevisiae expressing PfHsp90, BacTiter-Glo ATP, 48 h; yeast lacking PDR1 and PDR3 efflux regulators | inhibition, % at 9.4 µM | 310,000 compounds, 0.32% hits | AID 504621;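 active = every replicate shows inhibition above about 80%, whatever the replicate mean, limit read from the data; inconclusive = mean inhibition reaches the set limit but some replicate falls short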;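 also: 0% = DMSO neutral controls and 100% = 20 µM radicicol positive controls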
TIM10 inh – growth inhibitors of TIM10 yeast strain. S. cerevisiae TIM10 strain growth, BacTiter-Glo luminescence, 24 h. inhibition, % at 10 µM. 330,000 compounds, 1.4% hits. AID 463195;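 active = inhibition of 40% or more at the single tested concentration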;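 also: wild-type TIM10 isogenic control strain grown at permissive 25 °C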
tim23-1 inh – growth inhibitors of tim23-1 mutant yeast; S. cerevisiae tim23-1 growth, BacTiter-Glo luminescence, 24 h; inhibition, % at 20 µM; 330,000 compounds, 1.3% hits;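 active = growth inhibition of the mutant yeast at or above 50%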;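 also: temperature-sensitive mutant grown at 25 °C; plate controls were DMSO-treated mutant yeast for no effect and medium wells lacking yeast for full effect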
tim10-1 inh – inhibits growth of tim10-1 mutant yeast. inhibition, % at 20 µM. S. cerevisiae tim10-1 ts strain growth, BacTiter-Glo, 24 h. 330,000 compounds, 2.2% hits;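 active = inhibition of at least 40%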;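 also: mutant grown at 25 °C; 0% = DMSO wells with yeast and 100% = wells holding no yeast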
Calb FLC – C. albicans growth modulation with fluconazole; AID 1979; 300,000 compounds, 0.57% hits; growth inhibition, % (test concentration not listed); C. albicans CaCi-2 (fluconazole-resistant clinical isolate) + fluconazole, Alamar Blue growth, 48 h;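 active = growth inhibition above about 58% in most replicates, limit read from the data, passing the limit was not always enough; inconclusive = exactly half the replicates above a set limit; inactive = most replicates below a set limit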;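 also: all wells also contain fluconazole at 8 µg/ml as a sub-toxic cotreatment; 0% = median of DMSO wells and 100% = median of geldanamycin control wells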
SKKanGAS inh – SKKanGAS growth inhibition. S. pyogenes SKKanGAS, kanamycin growth, BacTiter-Glo, 6 h. inhibition, % at 7.5 µM. 300,000 compounds, 1.3% hits. AID 1662;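 active = mean replicate score, as percent of positive control median, at least 50; inconclusive = mean below 50 but one replicate at or above 50; inactive = mean and every replicate below 50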;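 also: strain carries kanamycin resistance gene driven by streptokinase promoter and grows in 40 µg/ml kanamycin; loss of luminescence reflects streptokinase promoter inhibition or plain growth inhibition; 0% = median of DMSO wells and 100% = positive control at its reference dose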
tim10-1 confirm – tim10-1 yeast growth inhibition, confirmed; inhibition, % at 20 µM; shares compounds with tim10-1 inh; AID 463213; S. cerevisiae tim10-1 ts strain growth, BacTiter-Glo, 24 h; 7,400 compounds, 56% hits;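 active = inhibition of yeast growth at or above a set limit in either of two repeat tests at 20 µM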;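 also: tim10-1 mutant grown at permissive 25 °C to find synthetic lethal compounds; 0% = DMSO yeast wells and 100% = medium wells without yeast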
Active calls of the source: *; u = inconclusive; x = not tested or not shown.

SMILES	PfHsp90 set2	TIM10 inh	tim23-1 inh	tim10-1 inh	Calb FLC	SKKanGAS inh	others
N#C/C(=C\c1ccc(C(=O)O)cc1)c1nc2sc3c(c2c(=O)[nH]1)CCCC3	-21.6	x	x	x	x	x
CC(=O)N(c1ccccc1)C1CC(C)N(C(=O)c2ccccc2)c2ccccc21 (stereo unspecified)	1.4	20.4	28.9	42.1*	34.7	-1.9	tim10-1 confirm=22.1
CCc1ccc(CNC(=O)CCCn2c(=O)c3cccn3c3cccnc32)cc1	-8.8	12.6	34.3	46.3*	0.7	-6.6	tim10-1 confirm=6.0
CCOC(=O)c1c(NC(=O)C2C3CCC(O3)C2C(=O)O)sc(C)c1-c1ccc(F)cc1 (stereo unspecified)	15.7	11.6	9.8	12.7	-1.0	11.2
CCn1nc(C)c(CN2CCC(n3nccc3NC(=O)c3ccc4c(c3)OCO4)CC2)c1C	-40.4	-0.8	6.7	-5.5	0.3	-2.7
O=C(NCCc1ccc(Cl)cc1)c1ccc2[nH]c(=O)c(=O)[nH]c2c1	-10.8	-14.2	15.6	20.3	-5.7	-1.7
Cc1ccc(C(=O)N2CCN(c3ccccn3)CC2)cc1[N+](=O)[O-]	5.7	7.8	8.9	10.5	-0.7	3.5
COc1ccc(OCC(=O)Nc2nc3c(s2)CCCC3)cc1	13.0	-2.2	9.3	1.0	-5.6	5.0
N#C/C=C/N1CCC(Cc2ccccc2)CC1	25.1	-4.1	19.5	20.8	-2.8	-23.2
COc1ccc(C(=O)N2CCN(S(=O)(=O)c3ccc4c(c3)OCCO4)CC2)cc1OC	3.9	8.5	10.0	9.7	x	x
Cc1cc(C)c2c(N)c(C(=O)Nc3ccc([N+](=O)[O-])cc3)sc2n1	-11.9	-22.0	-31.0	-24.6	0.0	0.3
Cc1nn(Cc2ccc([N+](=O)[O-])cc2)c(=O)n1N(C)c1ncc(C(F)(F)F)cc1Cl	9.2	23.8	27.1	42.7*	60.4	3.6	tim10-1 confirm=26.9*
CCCCCCc1cc2cc(S(=O)(=O)c3ccc(Cl)cc3)c(=O)oc2cc1O	102.3*	13.5	8.6	6.7	-2.4	6.2
CC1(C)Cc2c(ccc3ccccc23)/C(=C/C(=O)N2CCCCC2)N1	3.5	29.5	46.9	45.1*	0.4	4.1	tim10-1 confirm=32.0*
O=C(O)CSc1ncnc2scc(-c3ccccc3)c12	-2.0	9.7	10.3	4.6	-5.4	1.7
CC(C)N(C(=O)c1nn(C)c2c1CSc1ccccc1-2)C1CCCCC1	-1.8	8.7	48.1	49.6*	2.9	-5.5	tim10-1 confirm=12.3
O=C(CCc1ccccc1)N[C@@H]1c2ccccc2CC[C@@H]1OCc1ccccc1	12.8	1.5	37.4	21.9	x	x
COc1cnc(-c2ccccn2)nc1Sc1ccccc1Cl	x	18.5	46.0	46.6*	81.2*	-4.5	tim10-1 confirm=33.8*
COc1ccc(CC(=O)NCC(=O)N/N=C(/C)c2ccco2)cc1	-10.1	6.9	9.7	7.9	19.7	2.2
COc1ccc(-c2csc(NC(=O)c3ccccc3OC)c2C(=O)O)cc1OC	8.8	-7.8	-6.4	-31.6	-6.8	9.9
Cc1ccc(SCCNC(=S)Nc2cc(C)ccc2C)cc1	5.5	32.4	13.8	43.1*	-9.2	28.8	tim10-1 confirm=12.1
COCCN(C(=O)C1CC1)c1nnc(-c2ccc(C)cc2)s1	-25.2	9.4	16.6	29.1	-15.3	-2.0
Cc1nn(Cc2ccc(Cl)c(Cl)c2)c(C)c1NC(=O)c1sc2ccccc2c1Cl	-29.7	37.0	28.2	40.5*	2.5	24.6	tim10-1 confirm=40.6*
CC(C)(C)NC(=O)C(c1ccco1)N(Cc1ccc2c(c1)OCO2)C(=O)c1snc(C(N)=O)c1N (stereo unspecified)	-3.6	14.8	18.4	10.9	-1.7	1.7
COc1ccc(/C(N)=N/OC(=O)c2cccc([N+](=O)[O-])c2)cc1OC	x	6.4	10.6	42.3*	-0.8	0.0	tim10-1 confirm=15.2
SMILES	PfHsp90 set2	TIM10 inh	tim23-1 inh	tim10-1 inh	Calb FLC	SKKanGAS inh	others
C/C(=N\NC(=O)c1ccc(Cl)c(Cl)c1)c1ccccn1	-28.3	23.2	49.1	51.9*	-12.9	91.9*	tim10-1 confirm=47.3*
CC(C)Cn1c(N)c(C(=O)COC(=O)/C=C/c2ccccc2)c(=O)n(C)c1=O	-7.3	17.4	21.8	42.2*	1.0	-2.0	tim10-1 confirm=21.9
O=C(NCCCc1ccccc1)c1cccc(NC(=O)C2CCCCC2)c1	4.5	x	x	x	x	x
CCOC(=O)Cc1csc2nc3sc(C)c(C)c3c(=O)n12	-107.5	-6.3	17.1	43.2*	-19.6	0.4	tim10-1 confirm=12.8
COc1ccc(CCNC(=O)Nc2cccs2)c(OC)c1	-0.3	24.3	31.6	40.8*	-0.4	3.9	tim10-1 confirm=36.2*
CSc1ccc(S(=O)(=O)NCc2ccccc2Cl)cc1	-46.5	33.2	46.0	52.4*	-0.4	-2.5	tim10-1 confirm=48.7*
CCCc1c(C(=O)N/N=C/c2ccco2)nnn1-c1nonc1N	1.6	1.0	-15.2	2.4	x	-5.2
O=C1CC(N2CCC(c3nc4ccccc4o3)CC2)C(=O)N1c1ccc(F)cc1 (stereo unspecified)	-5.9	12.7	17.7	7.9	-0.3	0.9
CC(Sc1nnc(-c2cccs2)n1N)C(=O)NCC1CCCO1 (stereo unspecified)	27.1	-7.5	-0.3	1.8	x	-19.2
O=C(O)c1ccc(/C=N/NC(=O)c2ccc3c(c2)OCCO3)cc1	2.3	13.9	20.5	-2.4	-0.3	0.5
CCCCOc1ccc(C(=O)NCC(=O)NC2CCN(Cc3ccccc3)CC2)cc1	7.0	5.9	-5.0	-10.3	-1.1	-2.2
CCc1ccc(CN(C)C(=O)c2cc(COc3cccc4cnccc34)on2)cc1	-1.8	17.3	40.4	44.3*	5.1	7.8	tim10-1 confirm=1.9
C/C(=N\NC(=O)c1cc(-c2cccs2)nc2ccccc12)c1ccccn1	1.3	32.3	40.4	66.9*	95.0*	90.5*	tim10-1 confirm=48.0*
CCOc1ccc(CCNC(=O)c2cc3c(s2)CS(=O)(=O)C3)cc1OCC	-1.6	6.1	-6.0	-5.5	-10.1	0.6
Cc1ccc(N2C(=O)C3C4C=CC(CNC(=S)N5CCN(c6ccccc6)CC5)(O4)C3C2=O)cc1 (stereo unspecified)	103.8*	2.8	-5.6	10.9	-3.0	-14.0
Cc1ccc2oc(C(=O)N3CCN(Cc4ncccc4C)CC3)c(C)c2c1	10.1	26.6	40.3	41.0*	5.8	12.9	tim10-1 confirm=17.9
CC(Sc1nnc(Cc2cccs2)n1C)C(=O)Nc1ccc(C(N)=O)cc1 (stereo unspecified)	-19.2	-1.9	8.0	-2.4	x	x
